This note sets out measurements from PubChem BioAssay (NCATS).

The structures appear in SMILES notation. Where “and” joins values, the source holds several entries; their conditions need not be identical. Identical values can stand only once. Records with an inconclusive call do not appear. Calls of active or inactive are those of the source. The call rests on the fitted dose curve; in most records, active means well fitted cell-killing curve with a large enough effect; inconclusive means small, poorly fitted or top-dose-only effect; inactive means no such curve, though single readings can be large or run the other way.
Potency means the concentration at half of the fitted maximal effect.

The nature of this assay: qHTS of pediatric cancer cell lines to identify multiple opportunities for drug repurposing: Primary screen for NB1643 cells (AID 1347099). Further: nearly all actives have a fitted effect of over 50% in size.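 On activity change, negative = cytotoxic: plate controls were DMSO neutral control for no effect and bortezomib positive control for full effect.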 Conditions: NB1643 neuroblastoma viability, CellTiter-Glo luminescence, 48 h; series mostly up to 46 µM; activity change, negative = cytotoxic: at the top concentration. A digest of the protocol: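 Primary screen of approved and investigational compounds on cells in growth media at 37 degrees C, 5% CO2. MIPE set at 11-point and NPC set at 8-point dilutions; viability scored by ATP-based luminescence at 48 hours.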
In general terms: qHTS replaces the single test concentration by a dilution series.
As for `CN(C)[C@@H](CCOc1cccc2ccccc12)c1ccccc1`, the “activity change, negative = cytotoxic” value was 6.95% (inactive).

As to `O=c1cc(N2CCOCC2)oc2c(-c3ccccc3)cccc12`, the Potency is 20.9 µM (active).

Take `CC(=O)N1CCN(c2ccc(OC[C@H]3CO[C@](Cn4ccnc4)(c4ccc(Cl)cc4Cl)O3)cc2)CC1`: the “activity change, negative = cytotoxic” value was -13.9% (inactive).

On to `CN(C)c1ccc(O)c2c1C[C@H]1C[C@H]3[C@H](N(C)C)C(=O)C(C(N)=O)=C(O)[C@@]3(O)C(=O)C1=C2O`, for which the Potency entry was “inactive”.

As to `C[C@@H](c1ncncc1F)[C@](O)(Cn1cncn1)c1ccc(F)cc1F`, the “activity change, negative = cytotoxic” value was -10.1% (inactive).

For the compound `Cc1ccc(Nc2nccc(N(C)c3ccc4c(C)n(C)nc4c3)n2)cc1S(N)(=O)=O`, the “activity change, negative = cytotoxic” value is -12.8% (inactive).

As for `C=C(c1ccc(C(=O)O)cc1)c1cc2c(cc1C)C(C)(C)CCC2(C)C`, the “activity change, negative = cytotoxic” value was 5.69% (inactive).

Take `C[C@H](Cn1cnc2c(N)ncnc21)OCP(=O)(O)O`: the “activity change, negative = cytotoxic” value is 17.8% (inactive).

Consider `Oc1ccc2ccccc2c1SSc1c(O)ccc2ccccc12`, for which the Potency was 26.4 µM (active).

For the compound `CCCc1cc(=O)[nH]c(=S)[nH]1`, the “activity change, negative = cytotoxic” value is 7.02% (inactive).

In the case of `Nc1nc(N)c(N=O)c(OCC2CCCCC2)n1`, the Potency is 18.7 µM (active).

On to `CCN(CC)CCOc1ccc(Cc2ccccc2)cc1`, for which the “activity change, negative = cytotoxic” value is -20.9% (inactive).

For the compound `Cc1cc(Cl)ccc1OCCCC(=O)NO`, the Potency is 4.18 µM (active).

For the compound `CS(=O)(=O)OCCCCOS(C)(=O)=O`, the Potency entry is “inactive”.

With `O=C(c1ccccc1)c1ccc2n1CCC2C(=O)O` (stereo not drawn), the “activity change, negative = cytotoxic” value is 5.93% (inactive).

`Nc1nc(Cl)nc2c1ncn2[C@H]1C[C@H](O)[C@@H](CO)O1`: the Potency was 1.05 µM (active).

For the compound `COC(=O)C1=C(C)NC(C)=C(C(=O)OCCCN2CCC(c3ccccc3)(c3ccccc3)CC2)C1c1cccc([N+](=O)[O-])c1` (stereo not drawn), the “activity change, negative = cytotoxic” value is 2.72% (inactive).

Regarding `c1ccc2[nH]c(-c3cscn3)nc2c1`, the Potency result is “inactive”.

`COC1=C(OC)C(=O)C(CCCCCCCCCCO)=C(C)C1=O`: the “activity change, negative = cytotoxic” value is -7.15% (inactive).

Consider `Cc1cc(C2CCCCC2)n(O)c(=O)c1`, for which the Potency is 11.9 µM (active) and 20.9 µM (active).

For the compound `COc1cc(C(C)=O)ccc1OCCCN1CCC(c2noc3cc(F)ccc23)CC1`, the Potency entry is “inactive”.

`CN(C)CCCC1(c2ccc(F)cc2)OCc2cc(C#N)ccc21` (stereo not drawn): the Potency is 16.6 µM (active).

Consider `C[C@H](Cc1ccc(O)c(O)c1)[C@@H](C)Cc1ccc(O)c(O)c1`, for which the Potency is 14.8 µM (active).
